Where a name gives a salt, the structure may show the parent alone. Unmarked numbers belong to inactive results.
system: NCI-H1688; assay: inhibition of cell viability relative to untreated control (fraction); higher = stronger growth inhibition, active = 0.5 or more; conditions: 30 µM; 24 h
Procedure, shortened: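 After seeding at 3 × 10^3 cells/well in 96-well plates and a 24 h wait, NCI-H1688 small cell lung cancer cells received a natural compound library (TargetMol) at 30 µM for 24 h, kept at 37°C with 5% CO2. Triplicate readings of Cell Counting Kit-8 absorbance at 450 nm measured viability. Each value is the inhibition of cell viability as a fraction, derived from viability normalised to untreated cells.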

| Structure (SMILES) | inhibition of cell viability |
| --- | --- |
| O=C(O)CCC(=O)O [Succinic acid] | 0.0297 |
| CC12CCC(CC1=O)C2(C)C (stereo not drawn) [Camphor] | -0.239 |
| COc1cc(C[C@H]2C(=O)OC[C@@H]2Cc2ccc(OC)c(OC)c2)ccc1O [Arctigenin] | 0.431 |
| COc1ccc([C@@H]2CC(=O)c3c(O)cc(O[C@@H]4O[C@H](CO)[C@@H](O)[C@H](O)[C@H]4O[C@@H]4O[C@@H](C)[C@H](O)[C@@H](O)[C@H]4O)cc3O2)cc1O [Neohesperidin] | 0.00547 |
| CC1(C)[C@@H](O[C@H]2O[C@H](C(=O)O)[C@@H](O)[C@H](O)[C@H]2O[C@@H]2O[C@H](C(=O)O)[C@@H](O)[C@H](O)[C@H]2O)CC[C@]2(C)[C@H]3C(=O)C=C4[C@@H]5C[C@@](C)(C(=O)O)CC[C@]5(C)CC[C@@]4(C)[C@]3(C)CC[C@@H]12 [Glycyrrhizin (Glycyrrhizic Acid)] | -0.0055 |
| COc1c2ccoc2cc2oc(=O)ccc12 [Bergapten] | 0.298 |
| Cc1[nH]ccc2c1[nH]c1cc(=O)ccc12 [Harmol] | 0.664 (active) |
| c1coc(CNc2ncnc3[nH]cnc23)c1 [Kinetin] | 0.00365 |
| CC[C@H]1OC(=O)[C@H](C)[C@@H](O[C@H]2C[C@@](C)(OC)[C@@H](O)[C@H](C)O2)[C@H](C)[C@@H](O[C@@H]2O[C@H](C)C[C@H](N(C)C)[C@H]2O)[C@](C)(O)C[C@@H](C)C(=O)[C@H](C)[C@@H](O)[C@]1(C)O [Erythromycin] | 0.0155 |
| O=c1cc(-c2ccccc2)oc2cc(O)cc(O)c12 [Chrysin] | 0.197 |
| C[C@H]1O[C@@H](O[C@H]2CC[C@@]3(C)[C@@H](CC[C@]4(C)[C@@H]3C=C[C@]35OC[C@@]6(CCC(C)(C)C[C@H]63)[C@@H](O)C[C@]54C)[C@]2(C)CO)[C@H](O)[C@@H](O[C@@H]2O[C@H](CO)[C@@H](O)[C@H](O)[C@H]2O)[C@H]1O [Saikosaponin A] | 1 (active) |
| CC(C)=CCC/C(C)=C/CC/C(C)=C/CC/C(C)=C/CC1=C(C)C(=O)c2ccccc2C1=O [Menatetrenone] | -0.0024 |
| C[C@@H]1O[C@@H](O[C@H]2[C@H](O[C@H]3CC[C@@]4(C)[C@@H](CC[C@]5(C)[C@@H]4CC=C4[C@@H]6CC(C)(C)CC[C@]6(C(=O)O)CC[C@]45C)[C@]3(C)CO)OC[C@H](O)[C@@H]2O)[C@H](O)[C@H](O)[C@H]1O [Alpha-Hederin] | 0.999 (active) |
| C/C=C1\[C@H]2C=C(C)C[C@]1(N)c1ccc(=O)[nH]c1C2 [(-)-Huperzine A (HupA)] | 0.178 |
| CC(=O)Oc1c(C)c(C)c2c(c1C)CCC(C)(CCC[C@H](C)CCC[C@H](C)CCCC(C)C)O2 (stereo partly drawn) [Vitamin E Acetate] | -0.0362 |
| COc1ccc(-c2cc(=O)c3c(O)c(OC)c(O)cc3o2)cc1OC [Eupatilin] | 0.345 |
| N[C@@H](Cc1c[nH]c2ccc(O)cc12)C(=O)O [L-5-Hydroxytryptophan] | 0.0989 |
| OC[C@H]1O[C@@H](O[C@@H]2OC=C[C@H]3[C@H](O)[C@@H]4O[C@]4(CO)[C@@H]23)[C@H](O)[C@@H](O)[C@@H]1O [Catalpol] | -0.0576 |
| CC1(C)CC[C@]2(C(=O)O)[C@H](O)C[C@]3(C)C(=CC[C@@H]4[C@@]5(C)CC[C@H](O)[C@@](C)(C=O)[C@@H]5CC[C@]43C)[C@@H]2C1 [Quillaic Acid] | 0.0942 |

| Structure (SMILES) | inhibition of cell viability |
| --- | --- |
| CN(N=O)C(=O)N[C@@H](C=O)[C@@H](O)[C@H](O)[C@H](O)CO [Streptozocin] | 0.214 |
| NCCc1c[nH]cn1 [Histamine] | 0.233 |
| C=C[C@H]1CN2CC[C@H]1C[C@@H]2[C@@H](O)c1ccnc2ccc(OC)cc12 [Quinidine hydrochloride] | -0.217 |
| COc1ccc(C[C@H]2COC(=O)[C@@H]2Cc2ccc(O[C@@H]3O[C@H](CO)[C@@H](O)[C@H](O)[C@H]3O)c(OC)c2)cc1OC [Arctiin] | 0.0918 |
| O=C1c2c(O)cc(O)cc2OC(c2ccc(O)c(O)c2)C1O (stereo not drawn) [Taxifolin (Dihydroquercetin)] | 0.086 |
| C=C(C)[C@@H]1CC=C(CO)CC1 [Perillyl alcohol] | 0.195 |
| O=C(/C=C/C=C/c1ccc2c(c1)OCO2)N1CCCCC1 [Piperine] | -0.249 |
| COc1ccc2cc1Oc1ccc(cc1)C[C@H]1c3cc(c(OC)cc3CCN1C)Oc1c(O)c(OC)cc3c1[C@H](C2)N(C)CC3 [Fangchinoline] | 0.969 (active) |
| CC(=O)O[C@]1(C(C)=O)CC[C@H]2[C@@H]3C[C@H](C)C4=CC(=O)CC[C@]4(C)[C@H]3CC[C@@]21C [Farlutin] | 0.01 |
| CC[C@H](C)C(=O)O[C@H]1CCC=C2C=C[C@H](C)[C@H](CC[C@@H]3C[C@@H](O)CC(=O)O3)[C@H]21 [Mevastatin] | 0.86 (active) |
| O=C(O)C1=CO[C@@H](O[C@@H]2O[C@H](CO)[C@@H](O)[C@H](O)[C@H]2O)[C@@H]2C(CO)=CC[C@H]12 [Geniposidic Acid] | -0.0628 |
| Cn1c(=O)c2c(ncn2CC(=O)O)n(C)c1=O [Theophylline-7-acetic acid] | -0.159 |
| C[C@H]1[C@H](OC(=O)CCC(=O)O)O[C@@H]2O[C@@]3(C)CC[C@H]4[C@H](C)CC[C@@H]1[C@@]24OO3 [Artesunate] | 0.726 (active) |
| CC1=C(C/C=C(\C)CCC[C@H](C)CCC[C@H](C)CCCC(C)C)C(=O)c2ccccc2C1=O [Vitamin K1] | -0.199 |
| O=c1c2cc(O)c(O)cc2oc2cc(O)c([C@@H]3O[C@H](CO)[C@@H](O)[C@H](O)[C@H]3O)c(O)c12 [Mangiferin] | -0.186 |
| CC1(C)[C@@H](O)CC[C@]2(C)[C@H]3C(=O)C=C4[C@@H]5C[C@@](C)(C(=O)O)CC[C@]5(C)CC[C@@]4(C)[C@]3(C)CC[C@@H]12 [Enoxolone] | -0.0418 |
| C[C@@H]1O[C@@H](O[C@H]2[C@H](O[C@H]3CC[C@@]4(C)[C@@H](CC[C@]5(C)[C@@H]4CC=C4[C@@H]6CC(C)(C)CC[C@]6(C(=O)O[C@@H]6O[C@H](CO[C@@H]7O[C@H](CO)[C@@H](O)[C@H](O)[C@H]7O)[C@@H](O)[C@H](O)[C@H]6O)CC[C@]45C)[C@]3(C)CO)OC[C@H](O)[C@@H]2O)[C@H](O)[C@H](O[C@@H]2O[C@H](CO)[C@@H](O[C@@H]3O[C@H](CO)[C@@H](O)[C@H](O)[C@H]3O)[C@H](O)[C@H]2O)[C@H]1O [Macranthoidin B] | 0.21 |
| CC(=O)[C@H]1CC[C@H]2[C@@H]3CCC4=CC(=O)CC[C@]4(C)[C@H]3CC[C@]12C [Progesterone] | -0.156 |
| Nc1ncnc2c1ncn2C1CC(O)C(CO)O1 (stereo not drawn) [2'-Deoxyadenosine monohydrate] | -0.0483 |
